The list is not random: actives were taken first. Their share in the collection is about 1.6%.
KCNQ2 enhance: potentiators of rat KCNQ2 potassium channel. CHO-K1 KCNQ2, FluxOR thallium flux fluorescence; active compounds read high. B-score at 10 µM. 0.54% of 310,000 active. AID 2239;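 active = fluorescence ratio B-score at least 3 SD of library B-scores, with initial fluorescence B-score within 3 of them, cut at about 5.3 in these data; same plate scores as AID 2156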;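 also: B-score of peak minus minimum over baseline fluorescence ratio after K+ and Tl+ stimulus; positive B-score means potentiation of KCNQ2 with more thallium influx and brighter signal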
Target sequence (O88943 whole entry, looked up): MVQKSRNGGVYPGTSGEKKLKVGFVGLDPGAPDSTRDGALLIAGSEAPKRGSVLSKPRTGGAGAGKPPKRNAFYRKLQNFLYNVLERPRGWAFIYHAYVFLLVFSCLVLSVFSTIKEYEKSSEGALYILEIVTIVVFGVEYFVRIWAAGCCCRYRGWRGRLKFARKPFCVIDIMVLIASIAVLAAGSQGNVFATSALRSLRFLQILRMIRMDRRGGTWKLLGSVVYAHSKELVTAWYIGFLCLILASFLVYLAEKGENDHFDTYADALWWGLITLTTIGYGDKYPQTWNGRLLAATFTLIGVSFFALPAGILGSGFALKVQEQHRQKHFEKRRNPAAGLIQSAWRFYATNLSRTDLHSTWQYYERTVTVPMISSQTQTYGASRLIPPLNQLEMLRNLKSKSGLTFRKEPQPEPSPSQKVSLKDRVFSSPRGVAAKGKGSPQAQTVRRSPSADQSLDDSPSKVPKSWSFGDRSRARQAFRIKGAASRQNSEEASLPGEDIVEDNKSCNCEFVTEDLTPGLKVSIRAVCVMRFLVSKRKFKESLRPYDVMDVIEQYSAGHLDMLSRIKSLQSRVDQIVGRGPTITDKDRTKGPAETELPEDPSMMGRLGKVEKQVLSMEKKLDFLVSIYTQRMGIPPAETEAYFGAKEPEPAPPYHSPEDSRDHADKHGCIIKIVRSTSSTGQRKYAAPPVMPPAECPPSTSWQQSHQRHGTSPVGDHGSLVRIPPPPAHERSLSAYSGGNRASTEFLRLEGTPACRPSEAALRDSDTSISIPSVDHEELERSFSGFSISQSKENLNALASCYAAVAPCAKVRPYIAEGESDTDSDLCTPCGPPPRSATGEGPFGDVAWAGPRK
KCNQ2 block: inhibitors of rat KCNQ2 potassium channel; O88943; CHO-K1 KCNQ2, FluxOR thallium flux, 20 min; active compounds read low; B-score at 10 µM; 1.1% of 310,000 active;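 active = fluorescence ratio B-score at most minus 3 library SDs, with starting brightness B-score within 2 library SDs, cut at about -5.5 in these data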
Kir21 conf inh: confirmation of mouse Kir2.1 potassium channel inhibitors. 41% of 2,300 active. Kir2.1-expressing cells, FluxOR thallium flux fluorescence; active compounds read low. shares compounds with KCNQ2 enhance. Tl flux remaining, % of negative control (active compounds read low), % at 10 µM;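 active = Primary-screen hit whose thallium flux fell at least 3 control SD below untreated wells in both duplicates, with normal baseline fluorescence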;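 also: 0% = blank wells without stimulus and 100% = stimulated no-compound controls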
HEK293 Tl flux: parental HEK293 activity in Kir2.1 inhibitor counter-screen; FluxOR signal as % of negative control (100 = no effect), % at 10 µM; AID 2105; parental HEK293 cells, FluxOR thallium flux fluorescence; 0% = unstimulated blank wells; shares compounds with KCNQ2 enhance; 19% of 2,300 active;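 active = dye signal at least 3 control SD above or below untreated wells in both duplicates, raw fluorescence within 3, either direction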;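 also: percent is based on the flux ratio of peak minus minimum fluorescence over baseline F0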
CHO-K1 Tl ctr: parental CHO-K1 activity in KCNQ2 potentiator counter-screen; shares compounds with KCNQ2 enhance; parental CHO-K1 cells, FluxOR thallium flux fluorescence; zero = vehicle mean+3SD, 100% = vehicle-minus-blank window; activity increase over 3SD of controls, % at 10 µM; 43% of 1,200 active; AID 2282;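 active = signal rise of at least 3 SD above the untreated control mean, in both duplicate wells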;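 also: counter screen of KCNQ2 potentiator hits so any rise reflects channel-independent effects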
KCNQ1 sel pot: tests whether KCNQ2 potentiators also act on human KCNQ1; AID 2283; 28% of 1,200 active; activation over 3SD threshold, % at 10 µM; shares compounds with KCNQ2 enhance; CHO KCNQ1 stable, FluxOR thallium flux fluorescence; beyond 3SD, as % of vehicle-control signal;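 active = fluorescence ratio rise of at least 3 SD of vehicle wells above their mean, in both replicate wells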;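 also: 0% = vehicle mean plus 3 SD and 100% = vehicle minus unstimulated blank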
KCNQ2 pot confirm: rat KCNQ2 channel potentiator confirmation | shares compounds with KCNQ2 enhance | CHO-KCNQ2 cells, FluxOR thallium flux fluorescence | potentiation, less the hit threshold, % at 10 µM | 68% of 1,200 active;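 active = fluorescence ratio rising 3 SD or more over the vehicle control mean in both replicates, plus primary screen hit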;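 also: peak minus minimum thallium fluorescence divided by baseline after K/Tl stimulus; 0% = vehicle mean plus 3 SD and 100% = vehicle minus unstimulated blank difference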
Kir21 spec: tests whether KCNQ2 potentiators also affect mouse Kir2.1; shares compounds with KCNQ2 enhance; HEK293 Kir2.1, FluxOR thallium flux fluorescence; activity over 3SD threshold, % at 10 µM; 2% of 1,200 active;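 active = fluorescence ratio rise of at least 3 SD above the vehicle-control mean, seen in both replicates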;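 also: 0% = vehicle mean plus 3 SD and 100% = vehicle minus no-stimulus blank window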
KCNQ2 W236L pot: KCNQ2 potentiators acting on retigabine-insensitive rat KCNQ2 W236L mutant. shares compounds with KCNQ2 enhance. CHO KCNQ2-W236L, automated patch clamp current. current increase over 3SD of negative controls (%), active compounds read high, % at 25 µM. 10% of 940 active;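 active = current increase at least 3 SD of the untreated controls above them in both duplicate recordings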
* = called active by the depositor; i = inactive; x = no result given.

SMILES | KCNQ2 enhance | KCNQ2 block | Kir21 conf inh | HEK293 Tl flux | others
O=C(NCc1ccco1)c1ccc2c(c1)OCCO2 | 1.9 | i | x | x
Cc1ccc(-c2ccc(C(=O)O)[nH]2)cc1 | x | i | x | x
Cc1cccc2cc(CN(Cc3ccco3)C(=O)Nc3cccc(C#N)c3)c(Cl)nc12 | x | i | x | x
Cc1cc(N2CCCCC2)nc(NCc2ccccc2)n1 | 1.2 | i | 48%* | i
COc1ccccc1-c1ccc(SCc2ccc([N+](=O)[O-])cc2)nn1 | x | i | x | x
CN(C)CCCC1Sc2ccccc2Sc2ccccc21 (stereo unspecified) | 0.67 | i | x | x
CCCCn1c(N)c(N(CC(C)C)C(=O)C2CCN(S(=O)(=O)c3ccc(OCC)cc3)CC2)c(=O)[nH]c1=O | x | i | x | x
Cc1ccccc1NC1=C/C(=N\S(=O)(=O)c2ccc(C(=O)O)cc2)c2ccccc2C1=O | 7.2* | i | i | i | CHO-K1 Tl ctr=-10;KCNQ1 sel pot=-14;KCNQ2 pot confirm=8.9*;Kir21 spec=-6;KCNQ2 W236L pot=16%*
CN1CCN(c2cc(-c3ccccc3)nc3cc(-c4ccc(F)cc4)nn23)CC1 | x | i | x | x
COc1cccc(N2CCc3c(C)nc4ccc(Cl)cc4c32)c1 | x | i | 20%* | i
COc1ccccc1N=Nc1nc(-c2ccccc2)c(-c2ccccc2)[nH]1 | x | i | x | x
N=c1n(Cc2ccccc2)c2ccccc2n1CC(O)COc1ccccc1 (stereo unspecified) | x | i | 38%* | i
N/C(=N\OC(=O)CCC1CCCC1)c1ccc([N+](=O)[O-])cc1 | 0.44 | i | x | x
Cn1c(-c2ccc3c(c2)OCO3)cnc1NCc1ccc(Cl)cc1 | x | i | 21%* | i
CCC1(c2ccc(Cl)cc2)NC(=S)N(c2ccc(C)c(C)c2)N1 (stereo unspecified) | 29* | i | i | 537%* | CHO-K1 Tl ctr=21*;KCNQ1 sel pot=-10;KCNQ2 pot confirm=68*;Kir21 spec=-3
COC(=O)[C@@H](NCc1cccc(CN([C@H](C(=O)OC)C(C)C)S(C)(=O)=O)c1)C(C)C | x | i | x | x
O=C(Nc1nnc(SCc2ccc(F)cc2)s1)c1ccc2c(c1)C(=O)N(c1ccccc1Cl)C2=O | x | i | x | x
CCC(=O)N(CC)c1nc(-c2ccc(OC)cc2)cs1 | 2.6 | i | i | i
COc1cccc(C(=O)NC(=S)N2c3ccccc3CC2C)c1OC (stereo unspecified) | 0.66 | i | x | x
CN(CC(=O)Nc1ccc(F)cc1Cl)Cc1cccs1 | x | i | x | x
CCCN1CCN(C(=O)C(C)n2nc(C)c3sc4ccccc4c3c2=O)CC1 (stereo unspecified) | x | i | x | x
C=CCOC(=O)C1=C[C@H](C2CCCCC2)[C@@H](CCCO)[C@H](OCC)O1 | x | i | x | x
CCC[C@@H](CN[C@@H](CNC)C(C)C)NCCCCc1ccccc1 | x | i | x | x
O=C(Cc1cccc(C(F)(F)F)c1)Nc1ccccc1N1CCCC1 | 11* | i | i | i | CHO-K1 Tl ctr=-11;KCNQ1 sel pot=-21;KCNQ2 pot confirm=60*;Kir21 spec=-52;KCNQ2 W236L pot=i
COc1ccc(Cl)cc1C(=O)OCC(=O)N(C)CC(=O)Nc1ccc(F)cc1 | 2.7 | i | x | x
SMILES | KCNQ2 enhance | KCNQ2 block | Kir21 conf inh | HEK293 Tl flux | others
O=C(C1=C[C@@H](c2csc3ccccc23)C[C@@H](OCc2ccc(CO)cc2)O1)N1CCOCC1 | x | i | x | x
N#Cc1nc(COc2cccc(Cl)c2)oc1N1CCCC1 | x | i | x | x
O=C(c1c[nH]c(C(=O)C(Cl)(Cl)Cl)c1)c1ccc(F)cc1Cl | 6.6* | i | i | i | CHO-K1 Tl ctr=-4;KCNQ1 sel pot=-20;KCNQ2 pot confirm=4.6*;Kir21 spec=-40;KCNQ2 W236L pot=i
Cc1ccc(NS(=O)(=O)c2cccc(C(=O)NCC(c3ccc(F)cc3)N3CCOCC3)c2)cc1 (stereo unspecified) | x | i | x | x
CNC(=O)c1ccc(NC(=O)Nc2ccccc2)cc1 | 0.23 | i | x | x
Oc1ccc(Br)cc1-c1n[nH]c(=S)n1Cc1ccccc1 | 11* | i | x | x | CHO-K1 Tl ctr=-1;KCNQ1 sel pot=28*;KCNQ2 pot confirm=26*;Kir21 spec=-86

Assay outcomes (PubChem)
